# Compounds with a hit are over-represented: about 19% of the library has one in this group of screens.
# IL1B secr inh: blocks inflammasome-driven IL-1 beta release. 360,000 tested, 4.7% active. activity change, % at 57.5 µM. THP-1 LPS/ATP IL-1B secretion, AlphaLISA, 16 h; active compounds read low. AID 743279; in the data active means activity change below about -50%; inconclusive means mostly about -30% to -49%
#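 THP-1 cells pretreated 1 hr with compounds (up to 57.5 uM final), then stimulated with LPS (250 ng/mL final) plus ATP (1.25 mM final); secreted IL-1B measured by AlphaLISA after 16 hr, decreased signal indicating inhibition.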
# DT40 TDP1 no CPT: qHTS for Inhibitors of human tyrosyl-DNA phosphodiesterase 1 (TDP1): qHTS in cells in absence of CPT. DT40 Tdp1-/- hTDP1 cells, no CPT, ATP luminescence, 48 h. Potency, µM (doses to about 46.2 µM), for the others: at the top dose activity change, negative = growth inhibition, hits mostly inhibitors. 420,000 tested, 15% active. AID 686978, 2013; further: potency means the concentration at half of the fitted maximal effect; nearly all actives have a fitted effect of over 55% in size
#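 Chicken DT40 Tdp1-/- cells stably complemented with human TDP1 were seeded at 400 cells/well with DMSO in place of 20 nM camptothecin. After compound pinning, cells grew at least 48 hr at 37 °C; viability read by CellTiter-Glo luminescence.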
# Giardia kill: kills Giardia lamblia; Giardia lamblia trophozoite viability; activity change, % at 7.66 µM, hits read low; 340,000 tested, 0.15% active; AID 540267; in the data active means activity change below about -80%; inconclusive means between about -30% and that limit;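 further: parasites exposed to compound for two days anaerobically before the ATP read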
#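 Luminescence from cellular ATP indicates surviving trophozoites (100 cells/well) following 48 hrs anaerobic compound treatment at 37 deg C; signal develops 15-30 min at room temperature.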
# TDP1 cell CPT: growth inhibition of DT40 Tdp1-/-;hTDP1 cells with camptothecin (screen for TDP1 inhibitors); chicken DT40 Tdp1-/-;hTDP1 cells + 20 nM CPT, ATP luminescence, 48 h; Potency, µM (titrated, usually from 46.2 µM), inactives show top-dose activity change, negative = growth inhibition, most hits filed as inhibitors; 420,000 tested, 12% active; AID 686979; further: potency means the concentration at half of the fitted maximal effect; nearly all actives have a fitted effect of over 55% in size
#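 Chicken DT40 Tdp1-/- cells complemented with human TDP1, 400 cells/well, exposed to compounds plus 20 nM camptothecin for at least 48 h at 37 C; viability read as ATP content by CellTiter-Glo luminescence.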
# TDP1 block: inhibitors of human tyrosyl-DNA phosphodiesterase TDP1. Q9NUW8. recombinant TDP1, AlphaScreen DNA substrate cleavage. Potency, µM (highest dose often 130 µM), for the others: at the top dose activity change, negative = inhibition, usual class: inhibitors. 350,000 tested, 0.28% active. AID 485290; further: potency means the concentration at half of the fitted maximal effect; nearly all actives have a fitted effect of over 40% in size
# Target sequence (Q9NUW8 whole entry, looked up): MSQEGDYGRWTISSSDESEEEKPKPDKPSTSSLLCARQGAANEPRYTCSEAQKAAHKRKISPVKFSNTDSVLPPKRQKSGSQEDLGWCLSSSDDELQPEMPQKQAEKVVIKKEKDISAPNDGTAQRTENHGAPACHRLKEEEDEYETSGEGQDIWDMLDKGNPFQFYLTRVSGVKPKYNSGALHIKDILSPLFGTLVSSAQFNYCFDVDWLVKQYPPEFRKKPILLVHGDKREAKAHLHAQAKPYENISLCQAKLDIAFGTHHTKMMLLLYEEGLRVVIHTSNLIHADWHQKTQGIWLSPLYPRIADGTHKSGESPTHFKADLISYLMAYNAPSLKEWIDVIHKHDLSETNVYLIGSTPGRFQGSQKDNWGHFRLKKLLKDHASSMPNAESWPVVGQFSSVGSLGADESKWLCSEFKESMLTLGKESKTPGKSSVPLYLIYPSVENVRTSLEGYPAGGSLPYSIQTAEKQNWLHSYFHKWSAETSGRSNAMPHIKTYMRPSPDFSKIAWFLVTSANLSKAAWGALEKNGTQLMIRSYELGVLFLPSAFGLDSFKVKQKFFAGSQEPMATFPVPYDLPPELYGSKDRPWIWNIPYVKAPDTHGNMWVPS
#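 Recombinant E. coli-expressed Tdp1 (1 nM) preincubated with compound 15 min at RT, then 5'-biotin/3'-phosphotyrosine-FITC DNA substrate (15 nM) added for 5 min. AlphaScreen beads (10 ug/ml) added, 10 min RT; tyrosine-FITC cleavage read as signal loss.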
# ELG1 repair inh: blocks ELG1-dependent DNA repair in HEK293T cells; AID 504467; HEK293T ELG1-luciferase reporter, luminescence, 16 h; DNA damage induced by 5-fluorouridine; 330,000 tested, 2.3% active; Potency, µM (doses to about 46.1 µM), for inactives: at the top dose activity change, negative = inhibition, usual class: inhibitors; further: potency means the concentration at half of the fitted maximal effect; nearly all actives have a fitted effect of over 55% in size
#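 Reporter activity after DNA damage by 5-fluorouridine is monitored. Compound-treated cells incubate 16 hr at 37 °C, then ONE-Glo is added for 30 min before luminescence reading.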
# * marks the source's active call; other numbers are inactive results; ? = inconclusive; . = no result given; [ ] = another dose, or the depositor's remark. Unless noted, the call rests on the fitted dose curve; in most records, active means well fitted curve in the direction sought with a large enough effect; inconclusive means small, poorly fitted or top-dose-only effect, or another doubt; inactive means no such curve, though single readings can be large; an effect the other way counts as inactive or inconclusive. On the % scale 0 is the no-effect control and ±100 the full control effect.
SMILES,IL1B secr inh,DT40 TDP1 no CPT,Giardia kill,TDP1 cell CPT,TDP1 block,ELG1 repair inh
Cc1ccc(/C=C2\SC(=S)N(CCC(=O)N3CCCCC3)C2=O)cc1,-9.1,20.6µM*,8.8,?,.,10.0%
Cc1c(Cl)cccc1NC(=O)Nc1nnc(N(C)C2CCCCC2)s1,.,16.4µM*,.,14.6µM*,8.6%,.
Cc1cccc(OCC(=O)Nc2cc(C)on2)c1,12.2,17.7%,-13.2,3.0%,3.3%[56.1 µM],?
COc1ccc(CCNc2cc(C)nc3c(-c4ccccc4)c(C)nn23)cc1OC,4.7,16.4µM*,7.0,?,2.7%,20.6µM*
COc1ccccc1NC(=O)C1=C(C)Nc2nc(SCc3ccccc3)nn2C1c1ccccn1 (centres undefined),.,?,.,8.2µM*,5.9%,.
COc1ccc(OC)c(-c2csc(NC(=O)Cc3ccccc3)n2)c1,-9.6,?,-1.1,?,.,-24.3%
Cc1ccc(CN(C(=O)c2ccc(Cl)c([N+](=O)[O-])c2)C2CCS(=O)(=O)C2)o1 (centres undefined),-94.8*,4.6%,-19.4,2.8%,5.2%,?
CC(C)(C)Cn1nc(-c2ccc(Cl)cc2)c2c(N)ncnc21,.,?,.,8.41µM*,?,.
O=C(CCN1C(=O)c2cccc3cccc(c23)C1=O)N1CCOCC1,?,-15.1%,10.7,7.3%,5.3%,?
CC(=O)N[C@@H](CCC(N)=O)C(=O)O,.,-19.7%,.,3.7%,.,.
CCN1CCN(CCCNC(=O)c2cc3c(=O)n(CC)c4ccccc4c3s2)CC1,.,?,.,?,2.3%,.
COc1cc(OC)c(N(C)C(=O)c2cc3c(s2)-c2ccccc2OC3)cc1Cl,.,23.1µM*,.,13µM*,0.0%,.
O=C(NCc1cc(Cl)cc(Cl)c1)c1ccc2nc([C@@H]3O[C@H](CO)[C@H](O)[C@H](O)[C@H]3O)[nH]c2c1,?,1.9%,.,-9.8%,.,.
CCOC(=O)C1(C)/C(=N/Nc2ccccc2OC)C(=O)C(=O)N1c1ccccc1 (centres undefined),2.0,13µM*,-7.1,23.1µM*,10.1%,-12.2%
C/C(=N\NC(=O)c1c(Cl)cnn1C)c1ccc(NC(=O)c2ccncc2)cc1,14.5,20.6µM*,10.4,?,0.0%,-27.8%
CCCCNC(=O)c1nc(C2CCN(S(=O)(=O)c3c(F)cccc3F)CC2)oc1-c1ccccc1,23.0,18.4µM*,.,9.2µM*,.,.
CC(=O)N1C[C@H]2CON(C)[C@H]2C[C@H]1c1ccccc1,0.2,4.4%,.,0.1%,.,.
CCN(CC(=O)Nc1ccc(NC(C)=O)cc1)C(=O)c1cccnc1Sc1ccc(C)c(C)c1,6.5,?,3.5,-28.5%,-2.1%,1.7%
CC(C)(C)OC(=O)NC(Cc1ccccc1)C(=O)NCCCC(=O)O (centres undefined),1.0,-6.2%,-10.2,-25.9%,-3.1%,14.8%
COc1ccccc1CN1CCC2(CC1)CCN(C(=O)c1cc(C(F)(F)F)cc(C(F)(F)F)c1)CC2,.,20.6µM*,.,?,.,.
CC(=O)Nc1ccc(OCC(O)Cn2c3ccccc3c3ccccc32)cc1 (centres undefined),-20.7,?,11.6,?,5.3%,18.4µM*
O=C(NC1CCCCC1)C(c1ccco1)N(C(=O)c1csnn1)c1ccccc1 (centres undefined),-7.2,-20.2%,-2.2,1.6%,3.1%[0.0935 µM],-5.2%
CCN(C(=O)Cn1ncc2c(=O)oc3ccccc3c21)c1ccccc1F,.,?,.,-26.8%,7.0%,.
O=S(=O)(Nc1cc(Cl)ccc1-n1cncn1)c1cc(Br)ccc1Br,-54.2*,5.8µM*,-5.8,25.9µM*,-2.1%[56.1 µM],23.1µM*
O=C(NCC(c1ccco1)N1CCc2ccccc21)C(=O)Nc1ccccc1F (centres undefined),-6.6,18.4µM*,36.8,?,.,-11.6%
SMILES,IL1B secr inh,DT40 TDP1 no CPT,Giardia kill,TDP1 cell CPT,TDP1 block,ELG1 repair inh
COC(=O)CCC(=O)OC1(C)C(=O)C2=CN(CCCOC(C)C)C(c3ccc(OC)cc3)=CC2=C(Br)C1=O (centres undefined),-0.7,16.4µM*,-9.2,18.4µM*,5.9%,-1.4%
CCOC(=O)c1ccccc1NC(=O)N1CCOc2ccc(Cl)cc21,.,?,.,?,7.8%,.
COc1cc(OC)c2c(=O)cc(-c3ccccc3)oc2c1,-23.1,?,-10.3,20.6µM*,2.6%,?
CC1(C)Cc2c(c(N3CCOCC3)nc3sc4c(NCCN5CCOCC5)nnnc4c23)CS1,-17.4,11.6µM*,4.1,?,5.7%,?
CSCCC(NS(=O)(=O)c1ccc2c(c1)oc(=O)n2C)C(=O)Nc1ccc(Cl)cc1 (centres undefined),.,?,.,0.4%,1.3%,.
COc1ccc(N=C2NC(=O)/C(=C/c3ccc(O)c(OC)c3)S2)cc1,-66.5*,?,-8.8,?,2.3%,?
CCOC(=O)C1=C(CC)Nc2ccccc2N=C1NC(=O)c1ccc(OC)c(S(=O)(=O)N2CCCCC2C)c1 (centres undefined),?,?,-18.1,?,4.9%,23.1µM*
Cc1c(CN2CCOc3c(O)cc(-c4nc5ccccc5s4)cc3C2)cnn1C,.,?,.,-4.4%[9.04 µM],.,.
COc1cc(C2C3=C(CCCC3=O)Nc3ccc4ncccc4c32)ccc1O (centres undefined),11.0,6.51µM*,0.5,6.51µM*,2.6%,?
N#Cc1cc(C(=O)c2cc(Br)ccc2O)cn(C2CC2)c1=O,0.0,-8.5%,-25.5,-6.7%,4.0%,-12.4%
O=C1Nc2ccccc2-n2nnnc2C1N1CCN(c2ccc(C(F)(F)F)cc2[N+](=O)[O-])CC1 (centres undefined),1.2,16.4µM*,.,23.1µM*,.,.
CSc1ccc(CCNC(=O)Cn2ccc3cc(S(=O)(=O)N4CCCCCC4)ccc32)cc1,.,?,.,14.6µM*,0.0%,.
Cc1c(C(=O)Nc2ccc(F)cc2)oc2ccc(S(=O)(=O)N3CC(C)CC(C)C3)cc12 (centres undefined),40.4,14.6µM*,20.1,18.4µM*,4.5%,?
COc1cc(/C=N/N2CCN(C3c4ccccc4-c4ccccc43)CC2)ccc1O,0.0,23.1µM*,-5.2,25.9µM*,2.1%,?
COc1ccccc1NC(=O)c1ccc(Cl)c(S(=O)(=O)N2CCCCC2)c1,4.4,?,-15.1,?,4.9%,-15.4%
COC(=O)c1ccc2c(c1)c(C#Cc1ccccc1)c(-c1ccccc1)n2C,13.3,16.4µM*,6.5,20.6µM*,-8.0%[56.1 µM],?
Cc1cc(C)cc(NC(=O)c2cccnc2)c1,-6.9,-7.2%,8.5,3.4%,?,4.4%
CC1CCc2c(sc3nnn(Cc4ccccc4)c(=O)c23)C1 (centres undefined),.,?,.,?,-5.3%,.

# Compound activity (PubChem)
